Common to all, as to assay: NCI-60 one-dose screen, 48 h (100 = growth as untreated, 0 = no growth, -100 = all killed)
Holding throughout (details): 10 µM unless noted

Experiment [1] concerns DU-145 prostate.
Experiment [2] concerns K-562 leukemia.
Experiment [3] concerns MALME-3M melanoma.
The test system of experiment [4] is MDA-MB-231 breast.
The subject of experiment [5] is RXF 393 renal.
Experiment [6] has as its system SF-268 CNS.
Experiment [7] concerns SF-295 CNS.
The subject of experiment [8] is SF-539 CNS.
Experiment [9] deals with UACC-257 melanoma.
Experiment [10] relates to M14 melanoma.

About 83,000 compounds went through this panel and 20% of them were active in at least one assay; those are over-represented in the sample as a whole.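 Single-concentration screen, 48 h exposure, 96-well plates. Endpoint: percent growth. Below 10 = active.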 A number with no mark means an inactive call. Calls of active or inactive are those of the source.

On to `CC1=C/C(=N\N=C2/C=C(C)CC(C)(C)C2)CC(C)(C)C1`, for which the growth in experiment [1] was 105%; in experiment [2], 86.9%; in [3], 96.4%; in [4], 106%; in experiment [5], 114%; in [6], 93.4%. Further, the growth in experiment [7] is 102%; in [8] it was 105%; in [9] it was 90.2%; in [10], 103%.
Consider `CCCNc1nc(C)[nH]c(=O)c1S`, for which the growth in experiment [1] is 91.3%; in experiment [2], 95%; in experiment [3], 112%; in [4] it was 103%; in experiment [5] it was 118%; in [6], 101%. Moreover, the growth was 119% in experiment [7], 115% in [8], 108% in experiment [9] and 109% in experiment [10].
Regarding `Cn1cc(-c2ccc3c(c2)ncn3-c2ccc(CC(=O)Nc3cc(C(C)(C)C)on3)cc2)cn1`, the growth in experiment [1] was 19.3%; in [2], 9.77% (active); in experiment [3], 25.5%; in experiment [4] it was 11%; in [5], -25% (active); in experiment [6] it was 25.6%. Further, the growth in experiment [7] was 37.2%; in [8], -15.8% (active); in [9], 67.1%; in experiment [10], 19.5%.
As for `CCCCc1ccc(N=Nc2ccc(OCC[N+](C)(C)C)cc2)cc1`, the growth in [1] is 60.5%; in experiment [2], 44.5%; in experiment [3] it was 69.4%; in experiment [4] it was 38.5%; in [5], 22.9%; in [6] it was 26.9%. Further, the growth in experiment [7] was 32.9%; in [8], 35.9%; in [9], 71.4%; in [10], 25.8%.
Turning to `O=[N+]([O-])c1ccc(N=Nc2c(O)c(N=Nc3cc([N+](=O)[O-])cc([N+](=O)[O-])c3O)cc(N=Nc3cc(S(=O)(=O)O)cc4cc(S(=O)(=O)O)cc(O)c34)c2O)cc1`, the growth in [1] was 108%; in [2] it was 77.7%; in experiment [3] it was 101%; in experiment [4] it was 102%; in [5], 112%; in experiment [6], 101%. Also, the growth in [7] was 106%; in [8] it was 102%; in experiment [9] it was 105%; in experiment [10] it was 92.4%.
As for `COc1ccc2nc(-c3ccc(OC)c(OC)c3)cc(-c3nnc(SCC(=O)Nc4ccc(/C(C)=N\O)cc4)n3-c3ccccc3)c2c1`, the growth was 83.1% in [1]; 63.5% in [2]; 110% in experiment [3]; 40.2% in experiment [4]; 79.1% in experiment [5]; 78.1% in experiment [6]. In addition, the growth in experiment [7] is 92.9%; in [8], 81.3%; in [9], 88%; in experiment [10], 92.1%.
On to `N#C/C(=C/c1ccc(O)c([N+](=O)[O-])c1)c1nc(-c2ccc([N+](=O)[O-])cc2)cs1`, for which the growth in experiment [1] was 60.3%; in experiment [2], 19.5%; in experiment [3], 30.5%; in experiment [4] it was 39.5%; in experiment [5], 77.7%; in [6] it was 50.5%. Besides, the growth in experiment [7] is 29.6%; in experiment [8], 47.2%; in experiment [9], 20.2%; in experiment [10], 41.5%.
Regarding `CCCCn1c2cc(OCc3cn(-c4ccc(Cl)cc4)nn3)ccc2c2ccnc(C)c21`, the growth in experiment [1] was 72.5%; in [2] it was 14.4%; in experiment [3], 53.9%; in experiment [4], 16.7%; in experiment [5], 47.6%; in experiment [6], 74.6%. For the same compound, the growth in experiment [7] was 40.2%; in [8], 55%; in experiment [9] it was 33.6%; in experiment [10], 40.6%.
Take `Oc1c(CCl)cc(Cl)cc1Cc1cc(Cl)cc(Cc2cc(Cl)cc(CCl)c2O)c1O`: the growth was 44% in [1]; 7.26% (active) in experiment [2]; 27.9% in [3]; 40.2% in [4]; 45.4% in experiment [5]; 17.1% in experiment [6]. The growth is 62.7% in [7], 40.7% in experiment [8], 36.1% in [9] and 27.1% in experiment [10].
On to `COC(=O)/C=C/c1cc(OC(C)=O)c2c(c1)C(C(=O)OC)C(c1ccc(OC(C)=O)c(OC(C)=O)c1)O2` (stereo not given), for which the growth in [1] is 11.2%; in experiment [2], 6.86% (active); in experiment [3], 66.3%; in experiment [4] it was 16.4%; in [5], 28.7%; in [6], 39.6%. Also, the growth is 3.13% (active) in experiment [7], -6.94% (active) in experiment [8], 45.4% in experiment [9] and -6.22% (active) in experiment [10].
In the case of `Cc1ccc(C(=O)/C(=C/c2ccc([N+](=O)[O-])cc2)S(=O)Cc2ccccc2)cc1` (stereo not given), the growth in experiment [1] was 4.09% (active); in experiment [2] it was 4.71% (active); in experiment [3], -13.8% (active); in experiment [4], -2.07% (active); in experiment [5], -81.6% (active); in [6] it was 35.8%. Also, the growth in [7] was 82.3%; in experiment [8], -43.5% (active); in experiment [9], 65.9%; in experiment [10] it was -26.1% (active).
For `CNS(=O)(=O)c1cccc(-c2ccc3c4c(n(C)c(=O)c3c2)-c2ccccc2C4=O)c1`, the growth in experiment [1] is 20.7%; in experiment [2] it was 41.3%; in experiment [3], 55%; in [4], 87.1%; in experiment [5], 96.5%; in experiment [6], 58.6%. The growth is 24.1% in [7], 53.8% in [8], 96.3% in experiment [9] and 60.1% in experiment [10].
As for `N#Cc1ccc(Oc2ccc3ccc(=O)oc3c2)cc1`, the growth in experiment [1] was 107%; in [2], 79%; in experiment [3], 126%; in [4], 98.5%; in experiment [5], 81.8%; in experiment [6], 105%. In addition, the growth was 112% in experiment [7], 101% in [8], 114% in experiment [9] and 92% in experiment [10].
As to `O=C(O)c1ccc(-n2cc(/C=N/Nc3ccc(Cl)cc3Cl)c(-c3ccccc3)n2)cc1`, the growth in [1] is 93.6%; in [2], 87.8%; in experiment [3], 92.3%; in experiment [4] it was 81.7%; in experiment [5], 97.9%; in experiment [6], 81.8%. Further, the growth in [7] is 74.7%; in [8] it was 82%; in experiment [9] it was 116%; in experiment [10], 88.1%.
In the case of `CC1(c2ccccc2Cl)NC(=O)NC1=O` (stereo not given), the growth in experiment [1] was 105%; in [2], 100%; in experiment [3] it was 101%; in [4], 105%; in experiment [5] it was 113%; in [6], 103%. Further, the growth in experiment [7] was 97.1%; in experiment [8], 99.5%; in [9], 91%; in experiment [10], 106%.
In the case of `COc1cccc2c1-c1ccccc1C2=O`, the growth is 17.7% in experiment [1]; 8.78% (active) in [2]; 59.7% in experiment [3]; 29.6% in [4]; -2.91% (active) in [5]; 48.2% in experiment [6]. For the same compound, the growth in experiment [7] was 9.85% (active); in experiment [8] it was -3.06% (active); in experiment [9], 51.5%; in experiment [10] it was -1.41% (active).
With `O=C1[C@@H](OS(=O)(=O)CC(F)(F)F)[C@H](c2ccc(F)cn2)N1c1cc2c3ccccc3ccc2c2ccccc12`, the growth in [1] was 84.5%; in experiment [2] it was 44.5%; in experiment [3], 95%; in experiment [4], 71.2%; in experiment [5], 85.9%; in experiment [6], 78.9%. The growth was 83.3% in experiment [7], 87.1% in experiment [8], 79% in experiment [9] and 72.9% in [10].
Take `COc1ccc2nc3nc4ccc[nH]c4cc3c2c1`: the growth in [1] was 88.3%; in experiment [2], 99.6%; in [3] it was 90%; in experiment [4] it was 98%; in experiment [5], 101%; in [6], 84.5%. For the same compound, the growth in experiment [7] was 112%; in experiment [8], 94%; in experiment [9], 115%; in experiment [10] it was 101%.
For `Cc1ccc(C2=N[C@H]3CCC[C@@H]3N(c3ccccc3)C(C(Cl)Cl)=N2)cc1`, the growth in experiment [1] is 101%; in experiment [2], 94.9%; in experiment [3] it was 95%; in [4], 117%; in experiment [5] it was 83.2%; in [6], 94.6%. The growth in [7] was 91.7%; in [8], 105%; in [9] it was 110%; in experiment [10], 91.9%.
With `COc1cc(N=Nc2cc(S(=O)(=O)O)cc3cc(S(=O)(=O)O)cc(O)c23)c(C)cc1N=Nc1c(S(=O)(=O)O)cc2cc(Nc3ccccc3)ccc2c1O`, the growth is 103% in experiment [1]; 84.6% in [2]; 93.8% in experiment [3]; 107% in experiment [4]; 129% in experiment [5]; 98.2% in experiment [6]. For the same compound, the growth was 109% in experiment [7], 103% in experiment [8], 111% in experiment [9] and 102% in experiment [10].
Regarding `Cc1nccc2c3ccc(OCc4cn(-c5ccc(Br)cc5)nn4)cc3n(CC(C)C)c12`, the growth was 76% in [1]; 14.8% in [2]; 51.1% in experiment [3]; 46.9% in experiment [4]; 46.1% in [5]; 68.4% in experiment [6]. In addition, the growth in [7] was 40%; in experiment [8] it was 61.4%; in experiment [9], 27.3%; in experiment [10], 42.6%.
Turning to `NC(N)=NC(N)=Nc1cc2ccccc2c2ccccc12`, the growth in experiment [1] is 56.3%; in experiment [2], 5.89% (active); in [3], -8.45% (active); in experiment [4] it was 15.6%; in experiment [5] it was 36.3%; in [6] it was 48%. The growth is 53.3% in experiment [7], 59.9% in [8], 74.4% in experiment [9] and -33.4% (active) in experiment [10].
For the compound `CC1(C)[C@@H](O)CC[C@]2(C)[C@H]3CC[C@@H]4[C@H]5[C@H](c6cn(-c7ccccc7)nn6)CC[C@]5(CO)CC[C@@]4(C)[C@]3(C)CC[C@@H]12`, the growth in [1] was 95.4%; in experiment [2] it was 79.2%; in experiment [3], 104%; in experiment [4], 84.3%; in experiment [5] it was 65.3%; in [6], 76.7%. In addition, the growth was 86.5% in [7], 92.6% in experiment [8], 83.6% in [9] and 90.5% in experiment [10].
In the case of `CCOc1ccccc1C(=O)/C=C/c1cc2ccccc2[nH]c1=O`, the growth in experiment [1] was -37% (active); in [2], 5.07% (active); in experiment [3], -39% (active); in experiment [4] it was -52.8% (active); in experiment [5] it was -69.4% (active); in [6], -10.8% (active). Moreover, the growth was 1.85% (active) in experiment [7], -29.9% (active) in experiment [8], -9.05% (active) in [9] and -20.4% (active) in experiment [10].
As to `CN(C)C(CNc1oc(-c2cccc3ccccc23)nc1C#N)c1ccco1` (stereo not given), the growth is 98.7% in experiment [1]; 74.5% in [2]; 98% in experiment [3]; 107% in experiment [4]; 99.3% in experiment [5]; 91.4% in experiment [6]. Also, the growth in experiment [7] was 90.1%; in experiment [8] it was 102%; in experiment [9] it was 98.5%; in experiment [10] it was 91.9%.
`CN(C)C1=NCCN1`: the growth in experiment [1] is 108%; in experiment [2], 95.6%; in experiment [3], 97.2%; in experiment [4] it was 105%; in experiment [5] it was 108%; in [6], 104%. Further, the growth was 101% in experiment [7], 104% in experiment [8], 103% in experiment [9] and 95.7% in [10].
For the compound `Cc1[nH]c2ncnc(Oc3ccc(NC(=O)Nc4ccc(Cl)c(C(F)(F)F)c4)cc3)c2c1C`, the growth was 66.4% in experiment [1]; 26.6% in experiment [2]; 61.6% in experiment [3]; 44.6% in experiment [4]; 74.3% in [5]; 53% in experiment [6]. Moreover, the growth was 62.4% in [7], 56% in [8], 64.2% in experiment [9] and 52.1% in experiment [10].
